Rab9 prom act: Rab9 promoter activation; Huh7 Rab9 promoter-luciferase reporter, luminescence, 24 h; actives 2.8% (n = 320,000); Potency, µM (highest dose often 9.22 µM), actives largely listed as activators; also: nearly all actives have a fitted effect of over 60% in size
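Luminescence from Amplite-detected luciferase (10 minutes, ambient) reports Rab9 promoter activation. Before that, stable Rab9-luciferase Huh7 cells (1500/well, reduced-serum OP-MEM I plus 10% FBS) were exposed to compound for 24 hours at 37C.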
ELG1 genotox: induces genotoxicity in HEK293T cells with luciferase-tagged ELG1 | HEK293T ELG1-luciferase reporter, luminescence, 16 h | Potency, µM (titrated, usually from 46 µM), actives largely listed as activators | actives 1.3% (n = 330,000) | AID 504466; also: nearly all actives have a fitted effect of over 60% in size
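Genotoxic stress is detected as increased luminescence from luciferase-tagged ELG1 in HEK293T cells, measured with ONE-Glo after a 16 hr treatment at 37 °C.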
SMN2 splice up: SMN2 splice variant enhancement; AID 1458; Potency, µM (series often up to 46.1 µM), actives largely listed as activators; HEK293 SMN2-luciferase splicing reporter, luminescence, 30-36 h; actives 2.8% (n = 210,000); also: nearly all actives have a fitted effect of over 55% in size
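qHTS luciferase splicing reporter: luminescence rises when SMN2 exon 7 is included in transfected HEK293 cells. Compound exposure lasted 30-36 h at 37C, with 4.5 mM final sodium butyrate as control, followed by a ONE-Glo read.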
Luc counter: Kinase-Glo luciferase inhibition (counter-screen). Q27757. Kinase-Glo luciferase, ATP luminescence, 8 min. Potency, µM (titrated, usually from 38.3 µM), hits mostly inhibitors. actives 0.28% (n = 200,000). AID 1379; also: nearly all actives have a fitted effect of over 60% in size
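Compound is pinned into ATP-containing buffer (10 uM ATP, imidazole pH 7.2, 7 mM MgCl2). Kinase-Glo luciferase reagent is then added. Light output is recorded following an 8-min room-temperature incubation.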
FLuc modulator: firefly luciferase modulation, counter-screen for miR-21 project. AID 588342. actives 6.9% (n = 360,000). Potency, µM (highest dose often 57.5 µM), hits mostly inhibitors. P08659. purified FLuc, Km substrates, luminescence inhibition; also: nearly all actives have a fitted effect of over 55% in size
Target sequence (P08659 whole entry, looked up): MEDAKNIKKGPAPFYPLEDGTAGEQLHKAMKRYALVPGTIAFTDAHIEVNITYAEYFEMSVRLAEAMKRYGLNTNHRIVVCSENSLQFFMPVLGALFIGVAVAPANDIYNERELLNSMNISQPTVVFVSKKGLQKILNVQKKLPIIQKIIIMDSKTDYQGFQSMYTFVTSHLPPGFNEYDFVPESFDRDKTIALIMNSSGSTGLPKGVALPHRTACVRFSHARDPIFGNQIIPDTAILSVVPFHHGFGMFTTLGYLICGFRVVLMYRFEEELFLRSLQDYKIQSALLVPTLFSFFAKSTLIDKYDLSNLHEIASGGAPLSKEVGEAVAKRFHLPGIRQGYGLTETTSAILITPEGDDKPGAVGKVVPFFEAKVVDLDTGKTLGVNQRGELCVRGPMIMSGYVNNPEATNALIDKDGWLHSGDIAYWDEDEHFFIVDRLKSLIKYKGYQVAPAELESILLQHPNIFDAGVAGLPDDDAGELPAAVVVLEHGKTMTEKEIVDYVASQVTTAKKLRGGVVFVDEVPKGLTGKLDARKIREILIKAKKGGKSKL
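Purified P. pyralis luciferase, 10 nM final, with Km-level 10 uM D-luciferin and 10 uM ATP in 50 mM Tris acetate pH 7.5, 10 mM Mg acetate, 0.01% Tween-20, 0.05% BSA; 6-point qHTS titration about 60 µM downward; luminescence read.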
NPC1 promoter act: activates the NPC1 promoter | Potency, µM (doses to about 9.22 µM), hits mostly activators | Huh7 NPC1 promoter luciferase reporter, 24 h | actives 2.4% (n = 320,000); also: nearly all actives have a fitted effect of over 60% in size
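Quantitative HTS used a cell-based reporter: Huh7 cells stably bearing the NPC1 promoter upstream of luciferase were treated with compounds for 24 h, and promoter activation was read as luminescence.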
Each line names hits and unclear results; the compound was inactive in the other large screens. Hits are enriched below; roughly 7.5% of the tested compounds scored in any of these assays. Calls follow the shape of the dose curve; as a rule, active = well fitted curve in the direction sought with a large enough effect; inconclusive = small, poorly fitted or top-dose-only effect, or another doubt; inactive = no such curve, though single readings can be large; an effect the other way counts as inactive or inconclusive.

COc1cc2ccccc2cc1C(=O)Nc1cccc(-c2nc3cc(C)c(C)cc3o2)c1C	FLuc modulator inconclusive (no result: Rab9 prom act, ELG1 genotox, Luc counter, NPC1 promoter act)
COc1ccc(OCC(=O)N(C)Cc2ccccc2)cc1	none
Cc1cccc2cc(/C=C3\N=C(c4ccccc4)OC3=O)c(N3CCOCC3)nc12	none
O=C(CNC(=O)c1cccs1)N=Nc1c(O)[nH]c2ccc([N+](=O)[O-])cc12	none (no result: SMN2 splice up, Luc counter)
CCOC(=O)c1c(-c2ccc(C)cc2)csc1NC(=O)c1ccc(C(C)(C)C)cc1	none (no result: Rab9 prom act, ELG1 genotox, Luc counter, NPC1 promoter act)
COC(=O)c1nc(NC(=S)NC(=O)c2cccs2)sc1C	Rab9 prom act inconclusive, ELG1 genotox inconclusive, FLuc modulator 10.7µM, NPC1 promoter act inconclusive (no result: SMN2 splice up, Luc counter)
CN(C)CCCNc1cc(C(C)(C)C)nc2c(-c3ccc(Cl)cc3)cnn12	FLuc modulator inconclusive (no result: SMN2 splice up, Luc counter)
O=C(NC1CC1)c1sc2cc(F)ccc2c1Cl	Rab9 prom act inconclusive, ELG1 genotox inconclusive, FLuc modulator 9.53µM (no result: SMN2 splice up, Luc counter)
O=c1cc(-c2ccc(F)cc2)nc(SCc2nc(-c3ccccc3Cl)no2)[nH]1	none (no result: Rab9 prom act, ELG1 genotox, SMN2 splice up, Luc counter, NPC1 promoter act)
Cc1cc(N2CCCC2)ccc1/C=C1\NC(=S)N(C)C1=O	Rab9 prom act 3.2µM, FLuc modulator 13µM, NPC1 promoter act inconclusive (no result: SMN2 splice up)
CC(C)(C)c1ccc(C(=O)NC(=S)NCc2ccco2)cc1	FLuc modulator 19µM (no result: SMN2 splice up, Luc counter)
COc1cccc(CNC(=O)COC(=O)c2nc(Cl)c(Cl)c(Cl)c2Cl)c1	ELG1 genotox inconclusive (no result: SMN2 splice up, Luc counter)
CCCC(=O)N(c1ccc2oc(-c3ccccc3)c(C(=O)OCC)c2c1)S(=O)(=O)c1ccc(C)cc1	none (no result: Rab9 prom act, ELG1 genotox, Luc counter, NPC1 promoter act)
Cc1ccccc1NC(=O)CCc1c(C)nc2c(c1C)c(=O)n(C)c(=O)n2C	none (no result: Rab9 prom act, ELG1 genotox, Luc counter, NPC1 promoter act)
CSc1ccccc1C(=O)Nc1ncc(C)s1	FLuc modulator inconclusive
O=C(NCc1ccc2c(c1)OCO2)c1cc(-c2ccccc2Cl)on1	FLuc modulator 17µM
Cc1ccc(-c2nn(-c3cccc(F)c3)cc2CNCc2cccnc2)o1	FLuc modulator 19µM (no result: SMN2 splice up)
C=CCNC(=O)c1ccc(-c2nc(-c3ccccc3)cs2)cc1	Rab9 prom act 0.891µM, SMN2 splice up 5.62µM, FLuc modulator inconclusive, NPC1 promoter act inconclusive
COc1cc(/C=N/Nc2ccccc2[N+](=O)[O-])cc(OC)c1O	ELG1 genotox inconclusive, FLuc modulator inconclusive
c1ccc2c(c1)Nc1cc3ccccc3cc1S2	Rab9 prom act 3.5µM, NPC1 promoter act 3.2µM (no result: SMN2 splice up, Luc counter)
CC(C)Cn1c(SCc2cccc(F)c2)nc2ccsc2c1=O	none (no result: Rab9 prom act, ELG1 genotox, SMN2 splice up, Luc counter, NPC1 promoter act)
COc1ccc(C(=O)NCC(=O)OCc2ccc(Br)cc2)cc1	none
COc1cccc(-c2cc(=O)c3cc(O)ccc3o2)c1	none (no result: Rab9 prom act, ELG1 genotox, SMN2 splice up, FLuc modulator, NPC1 promoter act)
COc1cc(OC)cc(C(=O)NCC(=O)OCC(=O)c2cc(C)n(Cc3ccco3)c2C)c1	FLuc modulator 27µM
CCOC(=O)c1sc(NC(=O)c2ccccc2OC)nc1C	ELG1 genotox 1.84µM, SMN2 splice up 2.51µM, Luc counter 10µM, FLuc modulator 0.426µM
Nc1nc(CSc2ncn(-c3ccccc3)n2)cs1	Rab9 prom act 1.26µM, ELG1 genotox inconclusive, SMN2 splice up 15.8µM, FLuc modulator 10.7µM, NPC1 promoter act 2µM
COc1ccc(/C=C2/N=C3CCCCCN3C2=O)cc1	ELG1 genotox inconclusive, FLuc modulator 17µM
CCCCC(=O)Nc1nnc(S(=O)(=O)N(CC)c2ccccc2)s1	none (no result: SMN2 splice up, Luc counter)
COc1ccc(C(=O)NCC(c2cccnc2)N2CCc3ccccc32)cc1OC (configuration not stated)	none (no result: Rab9 prom act, ELG1 genotox, SMN2 splice up, Luc counter, NPC1 promoter act)
Cc1ccc(OCCSc2nc3ccccc3n2CC(=O)NC(C)C)cc1	none (no result: Rab9 prom act, ELG1 genotox, SMN2 splice up, Luc counter, NPC1 promoter act)
COc1ccc(-n2nc(C(=O)NCC(=O)O)c3ccccc3c2=O)cc1	none (no result: SMN2 splice up, Luc counter)
CCCc1cc(NCCCn2ccnc2)n2nc(C)c(-c3ccccc3)c2n1	none (no result: SMN2 splice up, Luc counter)
Cc1cc(/C=C/c2ccc3cc(N(C)C)ccc3[n+]2C)c(C)n1-c1ccccc1	none (no result: Rab9 prom act, ELG1 genotox, FLuc modulator, NPC1 promoter act)
Cc1cccc(Oc2ccc(Cl)cc2N)c1	FLuc modulator 16.9µM
CCN(c1cccc(C)c1)S(=O)(=O)c1ccc(O)c(C(=O)O)c1	none (no result: Rab9 prom act, ELG1 genotox, SMN2 splice up, FLuc modulator, NPC1 promoter act)
CC(C)(C)C(=O)Nc1ccc(NC(=O)c2ccco2)nc1	ELG1 genotox inconclusive, FLuc modulator 0.17µM (no result: SMN2 splice up, Luc counter)
CCOC(=O)c1sc(NC(=O)Cc2ccc(C)cc2)nc1C	none
Nc1ccc(C(=O)Nc2ccc(OC(F)(F)C(F)F)c(NC(=O)c3ccc(N)cc3)c2)cc1	FLuc modulator 21µM (no result: SMN2 splice up, Luc counter)
Cn1ccc(NC(=O)c2ccc([N+](=O)[O-])cc2)n1	none (no result: SMN2 splice up, Luc counter)
COc1ccc(Cl)cc1NC(=O)c1cc2nc(-c3ccc4c(c3)OCO4)cc(C(F)(F)F)n2n1	none (no result: Rab9 prom act, ELG1 genotox, Luc counter, NPC1 promoter act)
O=C(COC(=O)c1ccco1)c1ccccc1	ELG1 genotox inconclusive, FLuc modulator 6.01µM (no result: SMN2 splice up, Luc counter)
Cc1ccc(C)c(C(=O)Nc2nc3ccccc3[nH]2)c1	none (no result: SMN2 splice up, Luc counter)
CCOC(=O)c1c(C)[nH]c(/C(C)=N/O)c1C	none
COc1ccc(C(=O)/C=C/N2CCCCC2)cc1OC	FLuc modulator 23.9µM, NPC1 promoter act inconclusive
COc1cc(/C=N/Nc2nc(=O)[nH]nc2C)ccc1O	FLuc modulator inconclusive (no result: SMN2 splice up, Luc counter)
O=C(Cn1sc2ccccc2c1=O)NC12CC3CC(CC(C3)C1)C2	FLuc modulator 7.6µM

Screening data as filed in PubChem BioAssay.
